The record followed here is the supplement of paper PMC10849652.

Test in all cases: log2 fold change, soluble protein after heating vs DMSO (PISA); higher = thermal stabilisation; K562 cells, 10 uM, 30 min; active = over 0.2 and 3.5 SD of the protein, either way, in both replicates (recomputed)
Compound in assay [1]: C1=CC=C(C=C1)[C@H](COC2=CC3=C(C=C2)NC(=O)N3)NC(=O)C4=CC=CN(C4=O)CC5=CC(=C(C=C5)F)F
An outline of the steps:
(§1)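 Aliquots of K562 cells (2×10^6 cells/mL) treated with 10 μM compound for 30 min were heated for 3 min over 48°C-58°C. After pooling and extraction in PBS with 0.5% NP-40 at 4°C, soluble protein from a 21,000xg, 90 min spin was quantified by TMTpro 16plex LC-MS/MS with channel sums equalised. Thermal stability is expressed against control samples, from duplicates, as a log2 fold change.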

Compound in assay [2]: CC1=C(SC2=C1C(=N[C@H](C3=NN=C(N32)C)CC(=O)N)C4=CC=C(C=C4)Cl)C
The gist of the method:
as §1

Compound in assay [3]: CC1=C2C(=CC=C1)N=C(N(C2=O)C3=CC=CC=C3C)CN4C=NC5=C(N=CN=C54)N
The gist of the method:
as §1

Compound in assay [4]: Cc1sc2c(c1C)C(c1ccc(Cl)cc1)=N[C@@H](CC(=O)OC(C)(C)C)c1nnc(C)n1-2
The gist of the method:
as §1

Compound in assay [5]: c1ccc([C@@H]2C[C@H]2NC2CCNCC2)cc1
An outline of the steps:
as §1

About 7,900 targets were measured; listed, in parts, are those with a hit and a random draw of the rest. About 0.6% of all pairs of compound and target were hits.

Chain of UniProt Q92522 (Q92522 whole entry, looked up): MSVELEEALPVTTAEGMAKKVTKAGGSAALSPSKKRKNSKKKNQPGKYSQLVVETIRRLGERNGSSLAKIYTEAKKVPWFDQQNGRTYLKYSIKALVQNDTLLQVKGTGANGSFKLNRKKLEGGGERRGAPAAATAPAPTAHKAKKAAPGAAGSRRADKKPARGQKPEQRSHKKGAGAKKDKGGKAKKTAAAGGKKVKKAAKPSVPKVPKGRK
Chain of UniProt Q86UX7 (Q86UX7 whole entry, looked up): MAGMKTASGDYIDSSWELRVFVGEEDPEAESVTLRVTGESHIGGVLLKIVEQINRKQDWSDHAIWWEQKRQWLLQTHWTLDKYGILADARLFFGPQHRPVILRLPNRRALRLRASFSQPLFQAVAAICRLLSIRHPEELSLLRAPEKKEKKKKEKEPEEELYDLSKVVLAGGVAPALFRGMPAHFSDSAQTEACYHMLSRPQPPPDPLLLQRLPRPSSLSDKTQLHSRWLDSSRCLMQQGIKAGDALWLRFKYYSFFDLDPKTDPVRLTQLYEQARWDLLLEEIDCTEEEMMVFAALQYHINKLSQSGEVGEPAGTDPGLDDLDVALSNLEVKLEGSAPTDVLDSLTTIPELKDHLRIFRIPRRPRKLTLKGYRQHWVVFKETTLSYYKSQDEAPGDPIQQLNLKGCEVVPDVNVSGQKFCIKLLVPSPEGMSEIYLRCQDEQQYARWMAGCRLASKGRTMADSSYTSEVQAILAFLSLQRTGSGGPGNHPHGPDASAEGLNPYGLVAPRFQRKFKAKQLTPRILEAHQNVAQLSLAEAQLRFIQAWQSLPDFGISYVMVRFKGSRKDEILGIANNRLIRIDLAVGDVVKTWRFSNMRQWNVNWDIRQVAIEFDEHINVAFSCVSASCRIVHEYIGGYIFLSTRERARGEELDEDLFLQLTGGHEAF
Chain of UniProt Q8WUI4 (Q8WUI4 whole entry, looked up): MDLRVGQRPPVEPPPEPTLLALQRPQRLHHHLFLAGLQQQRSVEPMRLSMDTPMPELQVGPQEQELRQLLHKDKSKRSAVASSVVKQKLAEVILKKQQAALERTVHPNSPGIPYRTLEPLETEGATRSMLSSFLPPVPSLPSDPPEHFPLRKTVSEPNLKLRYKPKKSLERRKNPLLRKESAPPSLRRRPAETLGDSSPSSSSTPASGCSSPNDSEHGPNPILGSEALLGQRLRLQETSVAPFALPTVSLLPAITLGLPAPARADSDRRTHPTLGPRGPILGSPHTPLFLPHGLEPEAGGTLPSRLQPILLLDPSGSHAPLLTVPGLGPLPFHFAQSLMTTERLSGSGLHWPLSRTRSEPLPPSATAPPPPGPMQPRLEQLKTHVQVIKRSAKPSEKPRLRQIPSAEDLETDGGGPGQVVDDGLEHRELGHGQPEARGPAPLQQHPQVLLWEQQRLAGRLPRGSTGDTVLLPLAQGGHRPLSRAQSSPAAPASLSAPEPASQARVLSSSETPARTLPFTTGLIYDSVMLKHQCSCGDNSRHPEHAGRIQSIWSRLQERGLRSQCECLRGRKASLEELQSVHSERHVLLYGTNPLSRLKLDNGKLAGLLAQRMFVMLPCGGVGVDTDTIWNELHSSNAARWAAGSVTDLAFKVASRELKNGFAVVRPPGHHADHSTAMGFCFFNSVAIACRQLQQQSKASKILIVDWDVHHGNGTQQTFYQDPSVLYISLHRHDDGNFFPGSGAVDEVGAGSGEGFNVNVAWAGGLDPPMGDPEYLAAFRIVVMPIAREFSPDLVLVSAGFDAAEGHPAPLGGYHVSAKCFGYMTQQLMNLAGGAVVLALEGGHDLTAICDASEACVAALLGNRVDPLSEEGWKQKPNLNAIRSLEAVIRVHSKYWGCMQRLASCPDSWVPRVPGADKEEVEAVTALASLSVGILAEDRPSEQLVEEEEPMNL
Chain of UniProt Q14789 (Q14789 whole entry, looked up): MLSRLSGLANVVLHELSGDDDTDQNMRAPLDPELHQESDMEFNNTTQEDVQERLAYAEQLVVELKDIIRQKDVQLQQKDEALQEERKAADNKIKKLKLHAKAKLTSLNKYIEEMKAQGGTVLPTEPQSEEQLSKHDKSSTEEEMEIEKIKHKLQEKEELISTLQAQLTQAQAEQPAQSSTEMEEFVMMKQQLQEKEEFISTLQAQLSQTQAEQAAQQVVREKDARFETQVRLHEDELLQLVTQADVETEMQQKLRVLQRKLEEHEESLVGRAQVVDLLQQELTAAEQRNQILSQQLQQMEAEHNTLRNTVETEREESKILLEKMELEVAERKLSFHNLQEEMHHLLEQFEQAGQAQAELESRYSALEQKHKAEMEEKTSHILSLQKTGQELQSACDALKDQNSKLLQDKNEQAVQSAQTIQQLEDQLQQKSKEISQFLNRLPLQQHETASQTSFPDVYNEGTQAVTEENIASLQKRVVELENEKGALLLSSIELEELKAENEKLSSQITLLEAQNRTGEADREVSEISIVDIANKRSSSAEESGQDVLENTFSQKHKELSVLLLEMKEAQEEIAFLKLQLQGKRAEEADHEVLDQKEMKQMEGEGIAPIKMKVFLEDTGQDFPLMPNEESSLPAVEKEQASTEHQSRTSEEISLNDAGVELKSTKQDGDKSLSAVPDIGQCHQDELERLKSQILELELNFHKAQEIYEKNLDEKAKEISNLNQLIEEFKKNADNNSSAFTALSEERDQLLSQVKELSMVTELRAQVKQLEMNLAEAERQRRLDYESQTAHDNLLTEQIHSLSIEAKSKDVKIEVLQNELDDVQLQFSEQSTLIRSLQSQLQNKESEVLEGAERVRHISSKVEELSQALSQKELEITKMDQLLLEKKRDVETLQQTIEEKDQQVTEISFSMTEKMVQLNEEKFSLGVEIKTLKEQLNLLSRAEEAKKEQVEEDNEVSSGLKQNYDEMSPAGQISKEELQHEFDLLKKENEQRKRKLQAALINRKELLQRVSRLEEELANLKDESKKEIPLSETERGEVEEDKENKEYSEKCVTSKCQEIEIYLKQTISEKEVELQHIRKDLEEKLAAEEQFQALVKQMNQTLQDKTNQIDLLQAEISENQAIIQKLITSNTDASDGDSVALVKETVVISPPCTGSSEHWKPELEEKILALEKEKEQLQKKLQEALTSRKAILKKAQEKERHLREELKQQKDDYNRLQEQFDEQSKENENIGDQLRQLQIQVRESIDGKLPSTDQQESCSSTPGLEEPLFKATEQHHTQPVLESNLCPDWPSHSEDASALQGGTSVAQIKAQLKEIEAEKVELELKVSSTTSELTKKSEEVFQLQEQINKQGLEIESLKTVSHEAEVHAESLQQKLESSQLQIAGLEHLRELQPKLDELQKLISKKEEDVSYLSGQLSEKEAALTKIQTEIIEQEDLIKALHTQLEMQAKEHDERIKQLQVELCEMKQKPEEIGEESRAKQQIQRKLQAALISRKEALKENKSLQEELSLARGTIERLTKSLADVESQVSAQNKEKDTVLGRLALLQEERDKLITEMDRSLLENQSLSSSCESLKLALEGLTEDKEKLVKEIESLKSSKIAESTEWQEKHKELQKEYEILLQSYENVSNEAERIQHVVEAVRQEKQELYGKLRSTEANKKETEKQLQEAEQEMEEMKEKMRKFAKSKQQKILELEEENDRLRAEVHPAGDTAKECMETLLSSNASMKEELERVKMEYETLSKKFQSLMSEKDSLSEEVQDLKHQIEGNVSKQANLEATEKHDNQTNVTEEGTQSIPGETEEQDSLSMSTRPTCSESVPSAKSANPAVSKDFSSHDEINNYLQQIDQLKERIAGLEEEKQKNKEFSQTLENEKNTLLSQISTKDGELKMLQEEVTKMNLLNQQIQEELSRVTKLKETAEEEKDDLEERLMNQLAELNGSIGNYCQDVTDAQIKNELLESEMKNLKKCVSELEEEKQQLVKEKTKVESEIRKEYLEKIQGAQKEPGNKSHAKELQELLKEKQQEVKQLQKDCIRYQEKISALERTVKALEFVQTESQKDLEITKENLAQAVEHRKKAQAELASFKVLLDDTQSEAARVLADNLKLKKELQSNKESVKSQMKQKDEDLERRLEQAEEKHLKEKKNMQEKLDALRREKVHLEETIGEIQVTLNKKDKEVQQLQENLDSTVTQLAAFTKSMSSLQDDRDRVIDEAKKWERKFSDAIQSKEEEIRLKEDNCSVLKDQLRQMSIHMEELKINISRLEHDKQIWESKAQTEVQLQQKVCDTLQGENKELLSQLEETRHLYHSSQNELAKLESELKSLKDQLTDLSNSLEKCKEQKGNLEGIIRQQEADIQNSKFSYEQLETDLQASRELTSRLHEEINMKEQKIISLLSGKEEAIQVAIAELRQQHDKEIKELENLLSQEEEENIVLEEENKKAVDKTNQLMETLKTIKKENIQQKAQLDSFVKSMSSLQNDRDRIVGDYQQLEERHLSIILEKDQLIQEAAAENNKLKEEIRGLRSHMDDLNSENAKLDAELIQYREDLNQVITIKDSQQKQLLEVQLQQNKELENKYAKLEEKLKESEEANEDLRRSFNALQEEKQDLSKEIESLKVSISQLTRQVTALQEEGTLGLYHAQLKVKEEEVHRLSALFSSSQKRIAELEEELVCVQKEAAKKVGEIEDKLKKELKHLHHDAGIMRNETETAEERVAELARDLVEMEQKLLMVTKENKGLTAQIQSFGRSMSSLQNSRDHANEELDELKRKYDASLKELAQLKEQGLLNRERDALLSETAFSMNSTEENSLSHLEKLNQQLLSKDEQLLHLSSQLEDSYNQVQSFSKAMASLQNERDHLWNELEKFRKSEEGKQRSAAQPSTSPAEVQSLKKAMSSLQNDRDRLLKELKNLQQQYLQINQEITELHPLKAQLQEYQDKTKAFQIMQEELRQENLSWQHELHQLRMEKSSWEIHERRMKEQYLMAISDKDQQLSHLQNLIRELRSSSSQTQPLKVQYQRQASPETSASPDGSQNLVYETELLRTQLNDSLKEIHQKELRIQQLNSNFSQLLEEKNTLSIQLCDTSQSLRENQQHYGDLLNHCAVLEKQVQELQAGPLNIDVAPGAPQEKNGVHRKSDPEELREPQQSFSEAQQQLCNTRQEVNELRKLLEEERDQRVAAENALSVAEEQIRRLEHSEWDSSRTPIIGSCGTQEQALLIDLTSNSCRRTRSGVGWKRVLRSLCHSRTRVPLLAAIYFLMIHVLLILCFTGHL

In the case of FDXR isoform 7 (UniProt P22570), the log2 fold change in assay [1] was -0.069 (inactive); in assay [2], 0.106 (inactive); in assay [3], 0.038 (inactive); in assay [4], -0.037 (inactive); in assay [5] it was -0.01 (inactive).
For GATD1 (UniProt Q8NB37), the log2 fold change is -0.038 (inactive) in assay [1]; 0.043 (inactive) in assay [2]; 0.019 (inactive) in assay [3]; 0.019 (inactive) in assay [4]; 0.007 (inactive) in assay [5].
FERMT3 (UniProt Q86UX7): the log2 fold change in assay [1] was -0.026 (inactive); in assay [2] it was 0.066 (inactive); in assay [3], 0.053 (inactive); in assay [4], -0.018 (inactive); in assay [5], -0.019 (inactive).
For the target GYG1 (UniProt P46976), the log2 fold change in assay [1] was 0.02 (inactive); in assay [2], -0.077 (inactive); in assay [3] it was -0.046 (inactive); in assay [4] it was -0.008 (inactive); in assay [5], -0.019 (inactive).
The matching figures for HDAC7 isoform 5 (UniProt Q8WUI4): -0.008 (inactive), 0.039 (inactive), -0.004 (inactive), -0.026 (inactive) and -0.003 (inactive).
The matching figures for FAT2 (UniProt Q9NYQ8): -0.092 (inactive), 0.669 (active), 0.163 (inactive), -0.091 (inactive) and -0.218 (inactive).
The matching figures for HPCAL1 (UniProt P37235): 0.007 (inactive), -0.011 (inactive), 0.047 (inactive), -0.011 (inactive) and 0.032 (inactive).
For GOLGB1 isoform 2 (UniProt Q14789), the log2 fold change in assay [1] was 0.045 (inactive); in assay [2], -0.024 (inactive); in assay [3], 0.018 (inactive); in assay [4], 0.013 (inactive); in assay [5], 0.045 (inactive).
On to H1FX (UniProt Q92522), for which the log2 fold change in assay [1] was 0.088 (inactive); in assay [2], -0.146 (inactive); in assay [3], -0.21 (inactive); in assay [4] it was 0.135 (inactive); in assay [5], -0.005 (inactive).
